These results are taken from ChEMBL document CHEMBL2218924, “A broad activity screen in support of a chemogenomic map for kinase signalling research and drug discovery” (Biochem J, 2013).

For the first test, the target named is T1, Discoidin domain-containing receptor 2 (Homo sapiens) (UniProt Q16832).
T1 sequence (whole entry): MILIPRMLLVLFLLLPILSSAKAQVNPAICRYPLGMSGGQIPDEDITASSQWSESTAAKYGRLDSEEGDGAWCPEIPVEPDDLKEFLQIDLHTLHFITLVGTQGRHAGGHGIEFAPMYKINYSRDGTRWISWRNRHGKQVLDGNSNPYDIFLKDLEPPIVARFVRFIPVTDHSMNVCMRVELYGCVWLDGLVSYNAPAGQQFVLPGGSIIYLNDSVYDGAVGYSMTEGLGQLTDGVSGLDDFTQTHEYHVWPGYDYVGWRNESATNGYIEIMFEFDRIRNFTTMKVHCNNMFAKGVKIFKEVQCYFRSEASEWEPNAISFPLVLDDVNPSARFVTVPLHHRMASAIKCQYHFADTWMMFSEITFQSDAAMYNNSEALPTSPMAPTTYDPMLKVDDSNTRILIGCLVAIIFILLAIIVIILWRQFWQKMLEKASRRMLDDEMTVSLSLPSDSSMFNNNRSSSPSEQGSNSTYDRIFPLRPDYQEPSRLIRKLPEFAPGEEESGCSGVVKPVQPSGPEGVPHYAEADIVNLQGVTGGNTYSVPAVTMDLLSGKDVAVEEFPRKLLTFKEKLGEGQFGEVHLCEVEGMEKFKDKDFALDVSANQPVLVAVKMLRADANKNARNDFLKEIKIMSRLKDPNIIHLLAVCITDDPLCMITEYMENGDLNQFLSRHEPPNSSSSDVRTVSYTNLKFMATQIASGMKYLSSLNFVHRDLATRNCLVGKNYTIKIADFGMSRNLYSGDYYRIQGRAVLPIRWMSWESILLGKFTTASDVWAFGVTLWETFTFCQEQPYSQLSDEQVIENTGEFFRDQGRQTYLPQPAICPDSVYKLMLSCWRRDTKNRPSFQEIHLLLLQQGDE
The settings on record: at 1 µM.
A word on the residual activity: it is the signal under treatment as a percentage of the control signal. With `O=c1c2ccccc2[nH]c(=S)n1CCN1CCC(=C(c2ccc(F)cc2)c2ccc(F)cc2)CC1`, the residual activity amounted to 104%.
Same read-out and setting: with `O=[N+]([O-])c1ccc(-c2nc(-c3ccc(F)cc3)c(-c3ccncc3)[nH]2)cc1` the figure was 77%.
Still for that read-out and setting: with `O=C1Nc2cc(Br)ccc2/C1=C1/Nc2ccccc2/C1=N\O` the figure was 74%; with `O=Nc1c(-c2c(O)[nH]c3ccccc23)[nH]c2ccccc12`, 94%.
On the same count and under the same terms, then `CC[n+]1c(/C=C/N(C)c2ccccc2)n(-c2ccccc2)c2ccc(-c3nc4ccccc4s3)cc21`, with 116%; and `CC(C)n1cnc2/c(=N/c3cccc(Cl)c3)nc(NCCO)[nH]c21`, with 94%.
On to `Oc1n[nH]c2nnc(-c3c(-c4ccccc4)nn4ccccc34)cc12`, for which the residual activity is 92%.
Same read-out and setting: with `CCN(CC)CCCCN1c2ccccc2Oc2ccc(Cl)cc21` the figure was 115%.
For `Cn1nc2c3c(cccc31)C(=O)c1ccccc1-2`, the residual activity turned out to be 100%.
Still for that read-out and setting: then `NC(=O)c1ccc2[nH]c(-c3ccc(Oc4ccc(Cl)cc4)cc3)nc2c1`, with 98%.
Still for that read-out and setting: then `COc1cc2ncnc(N3CCN(C(=O)Nc4ccc(Oc5ccccc5)cc4)CC3)c2cc1OC`, with 106%.
Turning to `CC(=O)O/N=C1\C(=C2\C(=O)Nc3cc(Br)ccc32)Nc2ccccc21`, the residual activity was 91%.
On the same count and under the same terms, with `Ic1cccc(CSc2nnc(-c3ccncc3)o2)c1` the figure was 86%; with `COc1cc2ncnc(Nc3ccc(Oc4ccccc4)cc3)c2cc1OC`, 113%; with `Cc1nc2cc3nc(-c4cccs4)cnc3cc2n1C`, 111%.
On the same count and under the same terms, with `O=C1NC(=O)/C(=C/c2ccc3c(c2)OC(F)(F)O3)S1` the figure was 130%; with `COc1ccc(C(=O)Nc2sc3c(c2C(N)=O)CCCC3)cc1OC`, 101%.
Regarding `C[C@@H](N)[C@H]1CC[C@H](C(=O)Nc2ccncc2)CC1`, the residual activity is 108%.
The same measure, in the same setting: then `N#C/C(=C(\N)Sc1ccc(N)cc1)c1ccccc1C(F)(F)F`, with 91%.
The same measure, in the same setting: then `CC(C)n1cnc2c(NCc3ccccc3)nc(NCCCO)nc21`, with 87%; and `Cn1cc(/C=C2\C(=O)Nc3ccc(S(N)(=O)=O)cc32)c2ccccc21`, with 94%.
On to `O=C1NC(=O)c2cc(Nc3ccc(F)cc3)c(Nc3ccc(F)cc3)cc21`, for which the residual activity came to 92%.
On the same count and under the same terms, with `Cc1ccc(S(=O)(=O)/C=C/C#N)cc1` the figure was 98%.
The same measure, in the same setting: then `CNc1cc2c(Nc3cccc(Br)c3)ncnc2cn1`, with 84%.
Same read-out and setting: then `Oc1ccc(-c2nc(-c3ccc(F)cc3)c(-c3ccncc3)[nH]2)cc1`, with 69%; and `CN(C)c1ccc(/C=C2\C(=O)Nc3ccccc32)cc1`, with 104%; and `O=c1cc(-c2cccc3c2Sc2ccccc2S3)oc(N2CCOCC2)c1`, with 93%.
As to `Cc1ccc(NC2=CC(=O)c3sc(C)nc3C2=O)cc1`, the residual activity stood at 94%.
With `COc1ccc(OC)c2c(=S)c3ccccc3[nH]c12`, the residual activity amounted to 99%.
With `Nc1cccc(-c2cc3c(Oc4cccc(O)c4)ncnc3[nH]2)c1`, the residual activity was 23%.
Consider `COc1ccc(CNc2nc(N(CCO)CCO)nc3c2ncn3C(C)C)cc1`, for which the residual activity is 91%.
For `Cn1cnc2cc3c(Nc4cccc(Br)c4)ncnc3cc21`, the residual activity was found to be 75%.
Take `O=C1c2ccccc2-[n+]2ccc3c([nH]c4ccccc43)c21`: the residual activity amounted to 78%.
On the same count and under the same terms, with `O=C(O)c1ccc2c3c1cccc3c(=O)n1c3ccccc3nc21` the figure was 99%; with `COc1ccc(S(=O)(=O)N(CCO)c2ccccc2CN(C)C/C=C/c2ccc(Cl)cc2)cc1`, 97%.

The next test has as its target T1, Discoidin domain-containing receptor 2 (Homo sapiens). The settings on record: at 10 µM.
In the case of `O=c1c2ccccc2[nH]c(=S)n1CCN1CCC(=C(c2ccc(F)cc2)c2ccc(F)cc2)CC1`, the residual activity was found to be 87%.
Consider `O=[N+]([O-])c1ccc(-c2nc(-c3ccc(F)cc3)c(-c3ccncc3)[nH]2)cc1`, for which the residual activity worked out at 52%.
Still for that read-out and setting: with `O=C1Nc2cc(Br)ccc2/C1=C1/Nc2ccccc2/C1=N\O` the figure was 37%; with `O=Nc1c(-c2c(O)[nH]c3ccccc23)[nH]c2ccccc12`, 87%; with `CC[n+]1c(/C=C/N(C)c2ccccc2)n(-c2ccccc2)c2ccc(-c3nc4ccccc4s3)cc21`, 88%.
For the compound `CC(C)n1cnc2/c(=N/c3cccc(Cl)c3)nc(NCCO)[nH]c21`, the residual activity was found to be 93%.
The same measure, in the same setting: then `Oc1n[nH]c2nnc(-c3c(-c4ccccc4)nn4ccccc34)cc12`, with 95%; and `CCN(CC)CCCCN1c2ccccc2Oc2ccc(Cl)cc21`, with 90%.
Still for that read-out and setting: then `Cn1nc2c3c(cccc31)C(=O)c1ccccc1-2`, with 104%; and `NC(=O)c1ccc2[nH]c(-c3ccc(Oc4ccc(Cl)cc4)cc3)nc2c1`, with 102%; and `COc1cc2ncnc(N3CCN(C(=O)Nc4ccc(Oc5ccccc5)cc4)CC3)c2cc1OC`, with 117%.
On the same count and under the same terms, then `CC(=O)O/N=C1\C(=C2\C(=O)Nc3cc(Br)ccc32)Nc2ccccc21`, with 71%.
As to `Ic1cccc(CSc2nnc(-c3ccncc3)o2)c1`, the residual activity worked out at 82%.
Regarding `COc1cc2ncnc(Nc3ccc(Oc4ccccc4)cc3)c2cc1OC`, the residual activity stood at 103%.
On the same count and under the same terms, with `Cc1nc2cc3nc(-c4cccs4)cnc3cc2n1C` the figure was 93%.
Still for that read-out and setting: then `O=C1NC(=O)/C(=C/c2ccc3c(c2)OC(F)(F)O3)S1`, with 105%; and `COc1ccc(C(=O)Nc2sc3c(c2C(N)=O)CCCC3)cc1OC`, with 98%.
Still for that read-out and setting: then `C[C@@H](N)[C@H]1CC[C@H](C(=O)Nc2ccncc2)CC1`, with 105%.
For the compound `N#C/C(=C(\N)Sc1ccc(N)cc1)c1ccccc1C(F)(F)F`, the residual activity is 108%.
The same measure, in the same setting: with `CC(C)n1cnc2c(NCc3ccccc3)nc(NCCCO)nc21` the figure was 91%.
For the compound `Cn1cc(/C=C2\C(=O)Nc3ccc(S(N)(=O)=O)cc32)c2ccccc21`, the residual activity amounted to 99%.
On to `O=C1NC(=O)c2cc(Nc3ccc(F)cc3)c(Nc3ccc(F)cc3)cc21`, for which the residual activity was found to be 51%.
The same measure, in the same setting: then `Cc1ccc(S(=O)(=O)/C=C/C#N)cc1`, with 100%.
On the same count and under the same terms, then `CNc1cc2c(Nc3cccc(Br)c3)ncnc2cn1`, with 68%.
For the compound `Oc1ccc(-c2nc(-c3ccc(F)cc3)c(-c3ccncc3)[nH]2)cc1`, the residual activity turned out to be 20%.
On the same count and under the same terms, then `CN(C)c1ccc(/C=C2\C(=O)Nc3ccccc32)cc1`, with 99%.
Still for that read-out and setting: with `O=c1cc(-c2cccc3c2Sc2ccccc2S3)oc(N2CCOCC2)c1` the figure was 100%; with `Cc1ccc(NC2=CC(=O)c3sc(C)nc3C2=O)cc1`, 101%; with `COc1ccc(OC)c2c(=S)c3ccccc3[nH]c12`, 103%.
On the same count and under the same terms, with `Nc1cccc(-c2cc3c(Oc4cccc(O)c4)ncnc3[nH]2)c1` the figure was 4%; with `COc1ccc(CNc2nc(N(CCO)CCO)nc3c2ncn3C(C)C)cc1`, 96%.
For the compound `Cn1cnc2cc3c(Nc4cccc(Br)c4)ncnc3cc21`, the residual activity worked out at 60%.
For `O=C1c2ccccc2-[n+]2ccc3c([nH]c4ccccc43)c21`, the residual activity was determined as 84%.
On the same count and under the same terms, with `O=C(O)c1ccc2c3c1cccc3c(=O)n1c3ccccc3nc21` the figure was 101%.
Same read-out and setting: with `COc1ccc(S(=O)(=O)N(CCO)c2ccccc2CN(C)C/C=C/c2ccc(Cl)cc2)cc1` the figure was 97%.
